# Test results as given in PMC7862700, “An all-to-all approach to the identification of sequence-specific readers for epigenetic DNA modifications on cytosine”.
# Tests used:
# Assay in all cases: DAPPL (digital affinity profiling via proximity ligation, sequencing); 10 mM Tris-HCl pH 7.5, 50 mM NaCl, 1 mM DTT, 4% glycerol, room temperature, 30 min; GST-TFs on glutathione beads, 16-mer random dsDNA library, 0.1% formaldehyde crosslink after washing; high values mean tight binding
# Settings in all cases: protein: recombinant; tags: N-terminal GST; dsDNA, one strand shown
# ETV1 = ETV1 (Homo sapiens, UniProt P50549 1-477)
# How it was run: (§1)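 Yeast served to express human transcription factors as GST fusions, which were then captured on glutathione beads and labelled with DNA barcodes. Pooled with a tag-only sample, they were incubated with 200 nmole of a 16-mer random double-stranded DNA library for 30 min at room temperature in Tris/NaCl/DTT/glycerol buffer, washed, crosslinked with 0.1% formaldehyde, ligated by proximity, amplified by PCR and sequenced. Dividing each hexamer's read frequency for a factor by its frequency for the tag-only sample gives the binding signal.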
# ERF = molecular target: T1, ERF (Homo sapiens, UniProt P50548 1-548)
# T1 sequence: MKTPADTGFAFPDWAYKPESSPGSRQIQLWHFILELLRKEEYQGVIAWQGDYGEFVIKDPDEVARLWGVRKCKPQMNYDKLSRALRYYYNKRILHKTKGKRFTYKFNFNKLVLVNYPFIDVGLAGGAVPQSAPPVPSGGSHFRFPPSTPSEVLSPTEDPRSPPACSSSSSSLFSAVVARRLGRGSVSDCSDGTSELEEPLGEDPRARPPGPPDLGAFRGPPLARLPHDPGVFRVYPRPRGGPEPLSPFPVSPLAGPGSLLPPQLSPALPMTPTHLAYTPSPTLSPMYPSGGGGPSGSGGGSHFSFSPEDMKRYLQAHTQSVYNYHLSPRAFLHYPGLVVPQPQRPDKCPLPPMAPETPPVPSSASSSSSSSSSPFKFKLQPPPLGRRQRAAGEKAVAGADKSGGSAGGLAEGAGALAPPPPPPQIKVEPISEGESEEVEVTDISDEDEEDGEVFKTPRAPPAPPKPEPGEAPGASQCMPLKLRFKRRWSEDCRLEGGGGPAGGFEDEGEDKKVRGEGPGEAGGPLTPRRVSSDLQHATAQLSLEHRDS
# How it was run: as §1
# ETV3L = molecular target: T2, ETV3L (Homo sapiens, UniProt Q6ZN32 1-361)
# T2 sequence: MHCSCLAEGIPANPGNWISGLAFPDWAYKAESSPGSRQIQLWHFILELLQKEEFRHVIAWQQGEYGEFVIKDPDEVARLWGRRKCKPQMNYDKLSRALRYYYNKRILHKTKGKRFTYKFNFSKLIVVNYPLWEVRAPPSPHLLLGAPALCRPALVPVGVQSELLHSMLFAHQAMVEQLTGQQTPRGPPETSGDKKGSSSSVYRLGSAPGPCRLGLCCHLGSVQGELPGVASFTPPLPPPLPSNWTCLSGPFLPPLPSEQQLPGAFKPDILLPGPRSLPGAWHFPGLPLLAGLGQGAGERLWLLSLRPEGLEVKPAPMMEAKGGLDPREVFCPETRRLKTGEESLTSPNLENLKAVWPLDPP
# How it was run: as §1
# ETS2 = molecular target: T3, ETS2 (Homo sapiens, UniProt P15036 1-469)
# T3 sequence: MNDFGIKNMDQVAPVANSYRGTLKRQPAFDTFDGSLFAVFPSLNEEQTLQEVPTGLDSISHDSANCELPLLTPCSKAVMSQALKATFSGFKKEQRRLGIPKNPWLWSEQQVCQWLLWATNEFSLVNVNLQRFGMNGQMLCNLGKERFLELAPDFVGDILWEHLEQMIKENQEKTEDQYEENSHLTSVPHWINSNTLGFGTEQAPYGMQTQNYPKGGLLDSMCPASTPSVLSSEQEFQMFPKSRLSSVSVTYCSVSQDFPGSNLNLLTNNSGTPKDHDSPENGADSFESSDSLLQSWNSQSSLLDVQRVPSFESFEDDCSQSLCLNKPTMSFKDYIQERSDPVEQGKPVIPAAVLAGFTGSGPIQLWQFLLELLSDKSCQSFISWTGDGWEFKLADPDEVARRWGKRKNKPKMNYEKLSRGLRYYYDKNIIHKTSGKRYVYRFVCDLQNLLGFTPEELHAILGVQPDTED
# How it was run: as §1
# SPDEF = molecular target: T4, SPDEF (Homo sapiens, UniProt O95238 1-335)
# T4 sequence: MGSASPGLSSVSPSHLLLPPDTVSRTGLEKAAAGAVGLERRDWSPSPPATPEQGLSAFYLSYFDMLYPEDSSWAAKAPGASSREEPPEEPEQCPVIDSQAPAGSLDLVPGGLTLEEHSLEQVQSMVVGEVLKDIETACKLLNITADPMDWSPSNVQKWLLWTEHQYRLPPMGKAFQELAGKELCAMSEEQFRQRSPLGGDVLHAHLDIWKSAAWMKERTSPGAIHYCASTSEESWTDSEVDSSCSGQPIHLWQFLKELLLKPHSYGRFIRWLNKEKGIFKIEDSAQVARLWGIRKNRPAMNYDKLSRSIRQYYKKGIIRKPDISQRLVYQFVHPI
# How it was run: as §1
# ETV7 = molecular target: T5, ETV7 (Homo sapiens, UniProt Q9Y603 1-341)
# T5 sequence: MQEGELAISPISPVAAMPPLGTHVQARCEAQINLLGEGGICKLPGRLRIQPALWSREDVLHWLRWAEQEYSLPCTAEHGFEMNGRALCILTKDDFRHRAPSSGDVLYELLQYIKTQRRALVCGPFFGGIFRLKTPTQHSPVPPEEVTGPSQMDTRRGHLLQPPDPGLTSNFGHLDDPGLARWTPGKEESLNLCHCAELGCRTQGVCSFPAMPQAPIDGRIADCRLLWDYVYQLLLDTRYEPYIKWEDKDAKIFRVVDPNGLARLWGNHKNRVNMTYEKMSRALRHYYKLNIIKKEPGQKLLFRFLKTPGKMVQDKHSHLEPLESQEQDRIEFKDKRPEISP
# How it was run: as §1
# ELF5 = molecular target: T6, ELF5 (Homo sapiens, UniProt Q9UKW6-2 1-255)
# T6 sequence: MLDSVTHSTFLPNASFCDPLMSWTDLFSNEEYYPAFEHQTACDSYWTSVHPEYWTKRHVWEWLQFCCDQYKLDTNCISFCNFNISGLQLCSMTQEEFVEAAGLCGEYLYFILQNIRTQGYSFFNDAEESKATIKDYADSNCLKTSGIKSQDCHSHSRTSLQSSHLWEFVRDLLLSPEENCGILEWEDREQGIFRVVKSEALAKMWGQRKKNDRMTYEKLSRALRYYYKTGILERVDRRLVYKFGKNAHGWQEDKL
# How it was run: as §1
# ETV3 = molecular target: T7, ETV3 (Homo sapiens, UniProt P41162-2 1-143)
# T7 sequence: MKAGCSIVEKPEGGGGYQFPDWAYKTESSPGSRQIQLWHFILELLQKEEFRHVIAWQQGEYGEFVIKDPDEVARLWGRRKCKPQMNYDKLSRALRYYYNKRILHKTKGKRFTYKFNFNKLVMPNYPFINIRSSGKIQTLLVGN
# How it was run: as §1
# ETV6 = ETV6 (Homo sapiens, UniProt P41212 1-452)
# How it was run: as §1
# ETV6, sequence (P41212 whole entry): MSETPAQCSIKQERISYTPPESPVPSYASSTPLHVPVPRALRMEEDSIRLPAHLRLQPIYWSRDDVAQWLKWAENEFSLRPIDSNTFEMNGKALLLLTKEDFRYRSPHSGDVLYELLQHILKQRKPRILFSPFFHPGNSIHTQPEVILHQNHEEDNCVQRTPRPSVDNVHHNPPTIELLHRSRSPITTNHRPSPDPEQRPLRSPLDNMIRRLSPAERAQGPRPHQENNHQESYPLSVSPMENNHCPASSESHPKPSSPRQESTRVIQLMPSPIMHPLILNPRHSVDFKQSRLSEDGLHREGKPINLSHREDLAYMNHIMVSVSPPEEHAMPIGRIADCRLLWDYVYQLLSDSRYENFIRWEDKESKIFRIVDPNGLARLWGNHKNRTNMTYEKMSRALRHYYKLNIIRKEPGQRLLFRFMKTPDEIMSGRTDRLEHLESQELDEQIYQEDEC
# ETV1, sequence (P50549 whole entry, the tested form may be a part): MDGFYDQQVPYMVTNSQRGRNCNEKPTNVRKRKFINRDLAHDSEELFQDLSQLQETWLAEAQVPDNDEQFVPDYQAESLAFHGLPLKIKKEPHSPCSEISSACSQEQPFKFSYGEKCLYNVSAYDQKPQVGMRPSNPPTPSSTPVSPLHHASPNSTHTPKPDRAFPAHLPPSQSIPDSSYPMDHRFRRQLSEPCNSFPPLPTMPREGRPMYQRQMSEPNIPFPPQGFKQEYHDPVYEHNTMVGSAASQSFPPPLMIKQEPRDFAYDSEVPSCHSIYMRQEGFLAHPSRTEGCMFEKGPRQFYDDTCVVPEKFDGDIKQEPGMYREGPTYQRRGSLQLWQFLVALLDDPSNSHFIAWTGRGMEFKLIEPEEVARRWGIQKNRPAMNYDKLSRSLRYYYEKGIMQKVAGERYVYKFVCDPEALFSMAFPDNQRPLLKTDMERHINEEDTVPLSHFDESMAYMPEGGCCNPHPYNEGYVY
sequence,measurement,setting,value
ACCTAT,binding signal,ETV1,"1.21 fold enrichment (6-mer frequency, TF over GST control)"
same,binding signal,ERF,"1.26 fold enrichment (6-mer frequency, TF over GST control)"
same,binding signal,ETV3L,"1.16 fold enrichment (6-mer frequency, TF over GST control)"
same,binding signal,ETS2,"1.2 fold enrichment (6-mer frequency, TF over GST control)"
same,binding signal,SPDEF,"1.25 fold enrichment (6-mer frequency, TF over GST control)"
same,binding signal,ETV7,"1.25 fold enrichment (6-mer frequency, TF over GST control)"
same,binding signal,ELF5,"1.11 fold enrichment (6-mer frequency, TF over GST control)"
same,binding signal,ETV3,"1.17 fold enrichment (6-mer frequency, TF over GST control)"
same,binding signal,ETV6,"1.16 fold enrichment (6-mer frequency, TF over GST control)"
